Measurements reported in PubChem BioAssay (NCATS).
Values joined by “and” are separate entries in the source; they are usually repeats but may differ in a detail not shown here. Equal entries are not always repeated. Records with an inconclusive call do not appear. Active and inactive are the calls of the source. Unless noted, the call rests on the fitted dose curve; in most records, active means well fitted curve in the direction sought with a large enough effect; inconclusive means small, poorly fitted or top-dose-only effect, or another doubt; inactive means no such curve, though single readings can be large; an effect the other way counts as inactive or inconclusive.

Legend:
[1] = qHTS for differential inhibitors of proliferation of Plasmodium falciparum line D10 (AID 1877);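 further: potency means the concentration at half of the fitted maximal effect; parasites grown with compound for 72 h before DNA staining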
[2] = qHTS for differential inhibitors of proliferation of Plasmodium falciparum line Dd2 (AID 1882); conditions: Potency: Plasmodium falciparum Dd2 proliferation inhibition; further: potency means the concentration at half of the fitted maximal effect; nearly all actives have a fitted effect of over 65% in size
Method in brief: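 Dd2-infected erythrocytes (0.3% parasitemia, 2.5% hematocrit final) incubated with compound 72 h at 37 C, 5% CO2; lysed with saponin/Triton buffer containing SYBR Green I, incubated overnight in the dark, then read by fluorescence (485/535 nm). Normalized to 0.29 uM artemisinin and DMSO.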

[3] = qHTS for differential inhibitors of proliferation of Plasmodium falciparum line W2 (AID 1883); conditions: Potency: Plasmodium falciparum W2 proliferation inhibition;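 further: potency means the concentration at half of the fitted maximal effect; parasites grown with compound for 72 h before lysis and staining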
[4] = qHTS for differential inhibitors of proliferation of Plasmodium falciparum line HB3 (AID 1886); conditions: Potency: Plasmodium falciparum HB3 proliferation inhibition;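 further: potency means the concentration at half of the fitted maximal effect; parasites grown with compound for 72 h before SYBR Green readout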
[5] = biological target: ATP-dependent DNA helicase Q1 (Homo sapiens) (UniProt P46063); test: qHTS Validation Assay for Inhibitors of RecQ-Like Dna Helicase 1 (RECQ1) (AID 2353)
Method in brief: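 50 nM RECQ1T1 preincubated 15 min with compound in Tris pH 8.0 buffer with MgCl2, DTT, Tween-20 and 2.5 ug/ml poly(dI-dC); started with 200 nM TAMRA/BHQ-2 forked duplex and 2 mM ATP. Unwinding read as fluorescence (525/598 nm), two reads 2 h apart.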

[6] = Cytometric Cell-Based qHTS for Inhibitors of the mTORC1 Signaling Pathway in MEF (Tsc2-/-, p53-/-) Cells (AID 2660);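 further: Tsc2 and p53 null MEFs carrying empty vector with compound for 24 h; percent of cells above a phospho-rpS6 to PI ratio cutoff in each well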
Method in brief: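 Cells are plated, treated with compound for 24 hrs at 37 degree Celsius, then fixed, blocked and immunostained for phospho-rpS6 Ser235/236. Propidium iodide counterstain follows. Per-well % positive cells is derived from the PI-normalized phospho-S6 signal.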

[7] = High Content Imaging Cell-Based qHTS for Inhibitors of the mTORC1 Signaling Pathway in MEF (Tsc2-/-, p53-/-) Cells (AID 2666); conditions: at 38.3 µM (top of the series);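 further: percent of cells scored positive for phospho-rpS6 Ser235/236 immunostaining by imaging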
Method in brief: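 Cells were plated, dosed with compound after 24 hrs, and incubated another 24 hrs at 37 degree Celsius. Fixed cells were immunostained for phospho-rpS6 Ser235/236 and counterstained, and the normalized signal was scored as % active cells against rapamycin and DMSO controls.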

[8] = High Content Imaging Cell-Based qHTS for Inhibitors of the mTORC1 Signaling Pathway in MEF Cells (AID 2667);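 further: Tsc2-/- p53-/- MEFs stably re-expressing wild-type Tsc2 exposed 24 h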
Method in brief: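 Immunofluorescence for rpS6 phosphorylation in MEFs of Tsc2-/-, p53-/- background rescued with WT Tsc2. Compound exposure lasted 24 hrs. Inhibition was scored against rapamycin-treated control wells.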

[9] = biological target: Ubiquitin carboxyl-terminal hydrolase 2 (Homo sapiens) (UniProt O75604); test: qHTS Validation Assay for Inhibitors of Ubiquitin-specific Protease USP2a Using CHOP2 as the Reporter (AID 463106)
Method in brief: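 10nM USP2 core + cpd, 30min RT; add 25nM Ub-CHOP2/25nM substrate; 60min RT; FI 485/531nm. Buffer Tris pH 8.0, CaCl2, BME, CHAPS. Norm. to NEM = 100% inhibition; time-zero read flags fluorescent artifacts.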

[10] = biological target: Tumor susceptibility gene 101 protein (Homo sapiens) (UniProt Q99816); test: qHTS Validation Assay for Iinhibitors of HIV-1 Budding by Blocking the Interaction of PTAP/TSG101 (AID 485342; calls by dose curve)
Method in brief: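 Compound wells held the Tsg101 binding domain (10 uM) and a FITC-conjugated PTAP peptide (50 nM) in buffer at pH 7.5 containing 0.15 M NaCl and 0.01% Tween 20; polarization was recorded after 20 min, r.t.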

[11] = biological target: Beta-2 adrenergic receptor (Homo sapiens) (UniProt P07550); test: qHTS validation assay of beta-arrestin-biased ligands of beta2-adrenergic receptor (AID 485366)
Method in brief: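 Values derive from curve-fitted %Activity of a luminescent beta-arrestin recruitment reporter; compounds tested up to 46 microM on Tango cells for 18 hr at 37 degrees C, 5% CO2.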

[12] = biological target: ATP-dependent 6-phosphofructokinase (Trypanosoma brucei brucei) (UniProt O15648); test: qHTS Validation Assay to Find Inhibitors of T. brucei phosphofructokinase (AID 485368)
Method in brief: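 Enzyme reaction in triethanolamine buffer pH 8.0 with 5 mM MgCl2, 0.01% Tween20 and 0.1% BSA; PFK 1.25 nM, F6P 0.5 mM, ATP 0.1 mM, 45 min RT. ADP quantified by ADP-Glo.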

[13] = Quantitative high throughput screen for delayed death inhibitors of the malarial parasite plastid, 96 hour incubation (AID 488745); further: potency means the concentration at half of the fitted maximal effect; nearly all actives have a fitted effect of over 70% in size
Method in brief: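 Infected erythrocytes were added to compound in Albumax-supplemented RPMI 1640 at 0.1% parasitemia and 2% hematocrit (final), incubated 96 h at 37 C under 5% CO2, then luciferase reagent was added and luminescence measured.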

[14] = biological target: Thioredoxin reductase 1, cytoplasmic (Rattus norvegicus) (UniProt O89049); test: qHTS Assay for Substrates of Mammalian Selenoprotein Thioredoxin Reductase 1 (TrxR1) (AID 488772);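 further: NADPH fluorescence in the first read after selenite addition and not the 8 min delta; a drop in NADPH fluorescence below the no-compound background marks a TrxR1 substrate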
Method in brief: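 Quantitative HTS in Tris-HCl buffer at pH 7.5 with EDTA and Tween-20, using rat TrxR1, 400 uM NADPH and 400 uM selenite (final). A fall in initial NADPH fluorescence relative to background marked substrate behaviour.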

[15] = biological target: Thioredoxin reductase 1, cytoplasmic (Rattus norvegicus) (UniProt O89049); test: qHTS Assay for Inhibitors of Mammalian Selenoprotein Thioredoxin Reductase 1 (TrxR1) (AID 488773); conditions: Potency: inhibition;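 further: drop in NADPH fluorescence over an 8 min run after selenite addition; nearly all actives have a fitted effect of over 40% in size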
Method in brief: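 Steps: enzyme (90 nM) plus NADPH (400 uM final), 5 min at ~22 deg C; compound added, 15 min; selenite (400 uM final) added; fluorescence followed for 8 min. Concentration-response curves derived from the normalized delta values.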

[16] = biological target: M-phase phosphoprotein 8 (Homo sapiens) (UniProt Q99549); test: qHTS Validation Assay for Inhibitors for MPP8 Chromodomain Interactions with Methylated Histone Tails (AID 488949); further: potency means the concentration at half of the fitted maximal effect; nearly all actives have a fitted effect of over 55% in size
Method in brief: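 Chemiluminescent proximity assay: histidine-tag capture via nickel acceptor beads, biotin peptide via streptavidin donor beads. Protein and peptide each at 50 nM, pH 7.4, with 30 min incubations at room temperature for complex formation, compound exposure and bead binding.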

[17] = biological target: Chromobox protein homolog 1 (Homo sapiens) (UniProt P83916); test: qHTS Validation Assay for Inhibitors of HP1-beta Chromodomain Interactions with Methylated Histone Tails (AID 488953); further: potency means the concentration at half of the fitted maximal effect; nearly all actives have a fitted effect of over 50% in size
Method in brief: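 50 nM HP1-beta + 50 nM biotin-H3(1-18)K9me3, PBS pH 7.4, 0.01% Tween-20, 30 min RT; compound added, 30 min RT; AlphaScreen beads 10 ug/mL final, 30 min dark; luminescence read.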

[18] = biological target: Methanococcus maripaludis chaperonin (MmCpn) (UniProt Q6LX38); test: High-Throughput Screening for Modulators of Cytosolic Chaperonin Activity: MmCpn Primary Screen (AID 488978)
Method in brief: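 HTRF readout (320 nm excitation, 590/665 nm emission) of ADP generated by 50 nM MmCpn hydrolysing 30 uM ATP during 10 min at 37C; compound preincubated 5 min RT.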

[19] = biological target: Transient receptor potential cation channel subfamily V member 1 (Homo sapiens) (UniProt Q8NER1); test: HTS Assay for Compounds that Act as Enhancers of the Vanilloid Receptor 1 (AID 488979)
Method in brief: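 Calcium influx kinetics via Fluo-8 (480/520 nm) in TRPV1-expressing cells, 2000/well cultured overnight at 35.5C. Compound-alone read 3 min (agonist phase), followed by EC20 capsaicin challenge for 2 min (enhancer phase).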

Measured: Potency

Thioredoxin reductase 1, cytoplasmic (Rattus norvegicus), sequence (O89049 whole entry, looked up): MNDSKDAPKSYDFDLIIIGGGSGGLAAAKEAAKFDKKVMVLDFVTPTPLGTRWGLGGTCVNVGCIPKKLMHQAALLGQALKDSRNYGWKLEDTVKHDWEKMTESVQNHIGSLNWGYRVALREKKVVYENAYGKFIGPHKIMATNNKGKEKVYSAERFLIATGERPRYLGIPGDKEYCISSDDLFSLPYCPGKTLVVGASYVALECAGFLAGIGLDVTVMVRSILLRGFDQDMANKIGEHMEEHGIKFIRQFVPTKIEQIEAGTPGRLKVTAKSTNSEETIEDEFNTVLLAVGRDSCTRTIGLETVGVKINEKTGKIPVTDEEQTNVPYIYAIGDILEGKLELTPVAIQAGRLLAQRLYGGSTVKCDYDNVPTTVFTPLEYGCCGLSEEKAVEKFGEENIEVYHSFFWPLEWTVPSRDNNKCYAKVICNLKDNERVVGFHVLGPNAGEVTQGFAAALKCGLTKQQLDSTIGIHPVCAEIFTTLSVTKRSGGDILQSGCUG
M-phase phosphoprotein 8 (Homo sapiens), sequence (Q99549 whole entry, looked up): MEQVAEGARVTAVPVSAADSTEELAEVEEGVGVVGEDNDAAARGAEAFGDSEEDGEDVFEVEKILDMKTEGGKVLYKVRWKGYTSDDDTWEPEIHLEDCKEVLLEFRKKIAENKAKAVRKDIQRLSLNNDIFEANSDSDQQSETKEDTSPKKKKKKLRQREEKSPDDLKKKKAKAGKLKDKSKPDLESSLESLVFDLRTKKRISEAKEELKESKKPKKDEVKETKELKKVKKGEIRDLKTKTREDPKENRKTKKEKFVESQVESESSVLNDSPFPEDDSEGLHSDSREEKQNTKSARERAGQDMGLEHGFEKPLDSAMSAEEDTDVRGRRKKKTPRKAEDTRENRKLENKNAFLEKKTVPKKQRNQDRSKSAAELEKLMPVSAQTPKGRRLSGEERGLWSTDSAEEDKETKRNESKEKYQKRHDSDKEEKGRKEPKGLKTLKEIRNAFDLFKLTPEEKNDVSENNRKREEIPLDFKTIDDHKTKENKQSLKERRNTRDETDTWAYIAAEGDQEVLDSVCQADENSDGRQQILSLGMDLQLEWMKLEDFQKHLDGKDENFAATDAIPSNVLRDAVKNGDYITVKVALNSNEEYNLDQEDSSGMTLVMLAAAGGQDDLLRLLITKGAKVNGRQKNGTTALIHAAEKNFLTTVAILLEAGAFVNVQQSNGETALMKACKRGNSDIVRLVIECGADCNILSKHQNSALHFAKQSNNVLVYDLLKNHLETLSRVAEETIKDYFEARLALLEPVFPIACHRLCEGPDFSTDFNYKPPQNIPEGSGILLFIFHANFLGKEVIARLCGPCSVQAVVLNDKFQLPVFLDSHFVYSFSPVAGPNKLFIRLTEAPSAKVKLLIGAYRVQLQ
Beta-2 adrenergic receptor (Homo sapiens), sequence (P07550 whole entry, looked up): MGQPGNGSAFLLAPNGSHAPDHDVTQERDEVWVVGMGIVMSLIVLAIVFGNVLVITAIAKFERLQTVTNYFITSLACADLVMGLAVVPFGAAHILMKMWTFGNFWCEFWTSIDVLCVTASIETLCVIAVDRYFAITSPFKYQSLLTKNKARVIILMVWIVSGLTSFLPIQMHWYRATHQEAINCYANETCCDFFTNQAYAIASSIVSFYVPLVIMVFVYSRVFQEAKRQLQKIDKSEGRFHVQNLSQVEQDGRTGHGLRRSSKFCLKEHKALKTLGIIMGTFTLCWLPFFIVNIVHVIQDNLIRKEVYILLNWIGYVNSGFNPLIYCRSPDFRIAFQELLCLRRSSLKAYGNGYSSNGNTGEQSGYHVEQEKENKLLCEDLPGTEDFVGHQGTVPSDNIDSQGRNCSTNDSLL
ATP-dependent DNA helicase Q1 (Homo sapiens), sequence (P46063 whole entry, looked up): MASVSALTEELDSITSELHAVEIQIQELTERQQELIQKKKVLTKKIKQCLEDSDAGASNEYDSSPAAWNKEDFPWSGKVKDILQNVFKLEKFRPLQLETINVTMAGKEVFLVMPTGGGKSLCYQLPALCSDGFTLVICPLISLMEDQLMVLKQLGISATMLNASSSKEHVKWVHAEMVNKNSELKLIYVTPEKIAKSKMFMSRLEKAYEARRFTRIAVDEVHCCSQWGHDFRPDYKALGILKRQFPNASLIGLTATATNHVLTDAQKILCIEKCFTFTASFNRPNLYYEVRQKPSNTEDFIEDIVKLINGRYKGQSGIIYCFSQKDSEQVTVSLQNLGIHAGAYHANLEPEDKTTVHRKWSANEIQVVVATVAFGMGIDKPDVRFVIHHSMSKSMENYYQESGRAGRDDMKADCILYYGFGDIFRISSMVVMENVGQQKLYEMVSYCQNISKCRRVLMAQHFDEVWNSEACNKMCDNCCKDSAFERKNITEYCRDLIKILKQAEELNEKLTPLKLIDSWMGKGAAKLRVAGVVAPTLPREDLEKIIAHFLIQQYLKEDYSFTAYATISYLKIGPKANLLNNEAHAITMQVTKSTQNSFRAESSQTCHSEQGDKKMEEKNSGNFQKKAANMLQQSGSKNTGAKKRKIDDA
Tumor susceptibility gene 101 protein (Homo sapiens), sequence (Q99816 whole entry, looked up, the tested form may be a part): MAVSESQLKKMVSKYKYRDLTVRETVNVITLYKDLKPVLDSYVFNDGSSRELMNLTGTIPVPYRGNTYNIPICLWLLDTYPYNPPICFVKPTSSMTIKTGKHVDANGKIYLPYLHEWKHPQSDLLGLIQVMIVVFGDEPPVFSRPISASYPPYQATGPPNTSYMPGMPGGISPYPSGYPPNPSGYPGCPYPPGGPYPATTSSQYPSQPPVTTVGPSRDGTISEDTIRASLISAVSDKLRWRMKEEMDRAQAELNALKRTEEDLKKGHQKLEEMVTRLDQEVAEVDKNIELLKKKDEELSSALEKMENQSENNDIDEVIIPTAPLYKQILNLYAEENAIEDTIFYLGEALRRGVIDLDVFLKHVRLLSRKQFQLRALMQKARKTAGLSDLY
Methanococcus maripaludis chaperonin (MmCpn), sequence (Q6LX38 1-543): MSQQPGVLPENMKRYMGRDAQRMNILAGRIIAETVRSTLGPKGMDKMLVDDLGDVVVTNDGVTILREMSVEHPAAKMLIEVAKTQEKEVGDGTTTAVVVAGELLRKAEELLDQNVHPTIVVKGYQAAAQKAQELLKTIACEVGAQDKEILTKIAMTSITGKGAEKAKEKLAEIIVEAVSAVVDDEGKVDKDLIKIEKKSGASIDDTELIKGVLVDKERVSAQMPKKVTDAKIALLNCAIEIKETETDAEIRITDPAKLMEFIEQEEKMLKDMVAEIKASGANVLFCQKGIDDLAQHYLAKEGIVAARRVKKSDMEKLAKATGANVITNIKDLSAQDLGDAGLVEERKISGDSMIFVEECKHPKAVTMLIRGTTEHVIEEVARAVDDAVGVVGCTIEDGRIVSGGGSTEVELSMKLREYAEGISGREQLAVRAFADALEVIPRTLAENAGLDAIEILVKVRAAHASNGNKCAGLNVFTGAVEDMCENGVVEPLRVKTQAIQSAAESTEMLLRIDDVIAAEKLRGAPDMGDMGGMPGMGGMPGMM
Transient receptor potential cation channel subfamily V member 1 (Homo sapiens), sequence (Q8NER1 whole entry, looked up): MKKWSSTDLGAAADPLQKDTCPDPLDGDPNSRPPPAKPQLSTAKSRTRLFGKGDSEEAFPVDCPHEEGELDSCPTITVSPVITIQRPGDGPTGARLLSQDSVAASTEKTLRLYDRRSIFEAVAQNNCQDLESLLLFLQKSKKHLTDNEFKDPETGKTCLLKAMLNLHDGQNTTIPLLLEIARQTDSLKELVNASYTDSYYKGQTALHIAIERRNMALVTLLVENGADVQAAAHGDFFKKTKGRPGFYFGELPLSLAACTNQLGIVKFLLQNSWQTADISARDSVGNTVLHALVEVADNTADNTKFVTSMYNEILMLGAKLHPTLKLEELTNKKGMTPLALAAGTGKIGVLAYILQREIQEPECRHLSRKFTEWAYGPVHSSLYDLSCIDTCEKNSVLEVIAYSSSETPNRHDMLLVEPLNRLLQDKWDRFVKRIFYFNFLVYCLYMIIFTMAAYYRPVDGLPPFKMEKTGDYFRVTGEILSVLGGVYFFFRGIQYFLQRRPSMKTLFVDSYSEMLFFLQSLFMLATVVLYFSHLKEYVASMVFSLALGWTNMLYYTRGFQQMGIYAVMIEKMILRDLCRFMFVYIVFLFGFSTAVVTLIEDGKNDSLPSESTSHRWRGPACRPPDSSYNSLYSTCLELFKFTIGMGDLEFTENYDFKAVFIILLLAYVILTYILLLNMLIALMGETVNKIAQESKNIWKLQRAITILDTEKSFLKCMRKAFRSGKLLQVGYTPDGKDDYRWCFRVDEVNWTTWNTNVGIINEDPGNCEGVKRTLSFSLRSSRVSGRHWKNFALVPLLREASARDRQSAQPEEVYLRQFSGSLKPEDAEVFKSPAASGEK
Ubiquitin carboxyl-terminal hydrolase 2 (Homo sapiens), sequence (O75604 whole entry, looked up): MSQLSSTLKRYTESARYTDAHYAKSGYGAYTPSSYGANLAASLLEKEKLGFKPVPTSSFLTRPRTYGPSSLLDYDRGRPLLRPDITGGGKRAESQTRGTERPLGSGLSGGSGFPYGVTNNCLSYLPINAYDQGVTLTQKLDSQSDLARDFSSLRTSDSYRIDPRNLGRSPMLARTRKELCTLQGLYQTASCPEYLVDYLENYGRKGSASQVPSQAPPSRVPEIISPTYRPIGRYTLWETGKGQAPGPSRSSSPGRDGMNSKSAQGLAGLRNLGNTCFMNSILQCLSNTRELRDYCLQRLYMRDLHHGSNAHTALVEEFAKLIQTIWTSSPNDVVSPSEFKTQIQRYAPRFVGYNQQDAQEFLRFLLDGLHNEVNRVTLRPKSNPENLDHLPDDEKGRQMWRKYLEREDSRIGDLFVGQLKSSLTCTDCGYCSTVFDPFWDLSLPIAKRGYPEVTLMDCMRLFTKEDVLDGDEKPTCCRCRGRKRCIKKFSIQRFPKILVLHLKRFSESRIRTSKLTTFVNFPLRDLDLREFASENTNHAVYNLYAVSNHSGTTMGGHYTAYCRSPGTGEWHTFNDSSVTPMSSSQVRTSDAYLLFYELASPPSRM
Chromobox protein homolog 1 (Homo sapiens), sequence (P83916 whole entry, looked up): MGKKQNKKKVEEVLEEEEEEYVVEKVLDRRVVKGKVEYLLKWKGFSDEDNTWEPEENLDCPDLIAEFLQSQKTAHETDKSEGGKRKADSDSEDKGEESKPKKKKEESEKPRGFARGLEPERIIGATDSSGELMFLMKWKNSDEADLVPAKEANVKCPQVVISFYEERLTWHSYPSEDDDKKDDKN

O=Nc1c(-c2c(O)[nH]c3ccccc23)[nH]c2ccccc12
active: [1] 1580 nM | [2] 2240 nM | [3] 398 nM | [4] 501 nM | [13] 1170 nM | [16] 6.31 µM and 7.52 µM | [17] 3980 nM
inactive: all other assays above
